Out of some 69,000 compounds screened, about 1,000 (1.4%) showed an effect of 50% or more. Only a selection was taken, and strong results are over-represented in it overall.

For the assay, the system named is Leishmania donovani. Briefly: Leishmania intramacrophage assay. The format is functional, organism-based. On the set-up: scale not given: in the data most compounds retested in dose-response had high values.

Regarding `COc1ncc(-c2ccc(NC(C)=O)cc2)c(OC)n1`, the “Percent Effect” value (30.3 µM, […]) amounted to 5.344%.
Same read-out and setting: the value for `CCOCC1CN(C(=O)C2CCOCC2)Cc2cnn(C)c21` (stereo not given) was -4.533%; that for `COCCN1C[C@@H]2[C@@H](OC)CCN(Cc3cccs3)[C@@H]2C1.O=C(O)C(F)(F)F.O=C(O)C(F)(F)F` was 25.04%.
Regarding `NC(=O)Cn1cc(NC(=O)N2CCSCC2)cn1`, for the setting “30 µM”, the “Percent Effect” value is listed as -2.179%.
On to `CCOc1ccc2nc(NC(=O)c3c(C(=O)O)cnn3C)sc2c1`, for which, under “30.3 µM, […]”, the “Percent Effect” value is on record as 4.578%.
The same measure, in the same setting: the same measure for `Cc1c(Cl)ccc2ccc(NC(CO)CO)nc12`: 6.475%; for `CC(NC(=O)Cn1cc(C(N)=O)c(-c2ccccc2)n1)C1CC1` (stereo not given): 12.7%.
The same measure, in the same setting: the value for `CC(C)(N)C(=O)N1CCCC(C(=O)c2ccc(C(C)(C)C)cc2)C1` (stereo not given) was 91.24%.
Regarding `CC(=O)NCC(=O)N1CCCC(C(=O)c2ccc(C(C)(C)C)cc2)C1` (stereo not given), the “Percent Effect” value (30.3 µM, […]) was found to be 16.87%.
On the same count and under the same terms, the value for `CC(C)(C)c1ccc(C(=O)C2CCCN(C(=O)CNS(C)(=O)=O)C2)cc1` (stereo not given) was 1.067%.
The same measure, in the same setting: the same measure for `Cc1cc(COC(=O)[C@@H]2Cc3ccccc3CN2S(C)(=O)=O)no1`: 12.34%; for `Cc1nccc(NCc2cncc3c2CCN(CCN(C)C)C3)n1`: 29.74%; for `Cc1nccc(NCc2cncc3c2CCN(CC2CCOC2)C3)n1.Cl.Cl` (stereo not given): 55.7%.
Still for that read-out and setting: the same measure for `Cc1nccc(NCc2cncc3c2CCN(CC2CC2)C3)n1.Cl.Cl`: 25.61%.
Take `CCOC(=O)CC1(Nc2nc(C)nc3c2cnn3C)CCCCC1`: the “Percent Effect” value (30.3 µM, […]) worked out at 50.84%.
As for `Cc1nc(NC2(CN3CCCCC3)CCCCC2)c2cnn(C)c2n1`, the “Percent Effect” value (30.3 µM, […]) worked out at 21.44%.
On the same count and under the same terms, the same measure for `COCC1(Nc2nc(C)nc3c2cnn3C)CCCC1`: 32.37%.
On to `CCOc1ccccc1C1=CCN(C(=O)C2CCN(C)C(=O)C2)CC1` (stereo not given), for which, where the note is “30 µM”, the “Percent Effect” value was -1.516%.
With `O=C1CC(NCc2cccc(O)c2)CN1CCc1cccc(Cl)c1` (stereo not given), for the setting “30.3 µM, […]”, the “Percent Effect” value worked out at 24.84%.
Same read-out and setting: the value for `Cc1nnc(NC(=O)C2CSCN2C(=O)C2CCCC2)s1` (stereo not given) was -31.76%; that for `O=C(c1cc(-c2ccn(CC3CC3)n2)n2ccccc12)N1CCOCC1` was 88.37%; that for `O=C(c1cc(-c2ccn(CC3CC3)n2)n2ccccc12)N1CCCO1` was 27.45%.
The same measure, in the same setting: the same measure for `O=C(O)c1cc(-c2ccn(CC3CC3)n2)n2ccccc12`: 20%; for `O=C(c1ccc(NCc2ccco2)nc1)N1CCc2ccccc21`: -1.41%; for `CC(=O)NC1CCCc2c1[nH]c1ccc(F)cc21` (stereo not given): 4.787%.
Still for that read-out and setting: the value for `Fc1ccc2[nH]c3c(c2c1)CCN1C(c2ccncc2)N2CCC31CC2` (stereo not given) was 86.05%; that for `Fc1ccc2[nH]c3c(c2c1)CCN1C(c2ccccn2)N2CCC31CC2` (stereo not given) was 22.17%.
For `O=C(OCc1ccccc1)N1CC[C@H]2CC(CO)O[C@@H]2C1` (stereo not given in full), the “Percent Effect” value (30.3 µM, […]) was -47.27%.
On the same count and under the same terms, the same measure for `CN1CCC(n2nc(Cc3cccc(Cl)c3)nc2Cn2ccnc2)CC1`: 15.54%; for `Cc1noc(C)c1CCCNC(=O)C1CCN(C(=O)C2CC2)CC1`: -2.423%; for `CC(C)Cc1noc(C2CCCN(C(=O)CCc3cnn(C)c3)C2)n1` (stereo not given): 5.747%.
Still for that read-out and setting: the value for `CCCN1CCC(NC(=O)Nc2ccc(OC)c(OC)c2)CC1` was 8.2%.
Regarding `CCCN1CCC(NC(=O)c2csc(C)c2-c2ccccc2)CC1`, for the setting “30.3 µM, […]”, the “Percent Effect” value was found to be 11.13%.
Still for that read-out and setting: the value for `CCCN1CCC(Nc2cc(-c3ccccc3)ccc2OC)CC1` was 94.4%.
As to `Cc1ccc(C2CCCN(C(=O)c3cnn(C)c3)C2)nc1` (stereo not given), the “Percent Effect” value (30.3 µM, […]) was -15.16%.
As for `O=C(c1cc(Cl)ccc1F)N1CCCC1Cn1cccn1` (stereo not given), the “Percent Effect” value (30 µM) is reported as -22.81%.
As for `COc1cc(NCc2ccncc2)c(-c2nn[nH]n2)cc1OC`, the “Percent Effect” value (30.3 µM, […]) was -13.14%.
Still for that read-out and setting: the value for `COCCN1C(=O)CCC12CCN(C(=O)CNC(C)=O)CC2` was 21.99%; that for `COc1cc(-c2cc(C3CCOC3)c(C#N)c(N)n2)ccc1O` (stereo not given) was 14.88%; that for `COc1ccc2c(c1)c(-c1nc(N(C)C)ncc1CN)cn2C` was 97.85%.
With `COc1ccc2c(c1)c(-c1nc(C)ncc1CN)cn2C`, under “30.3 µM, […]”, the “Percent Effect” value turned out to be 49%.
Still for that read-out and setting: the value for `COCC(=O)NCc1cnc(C)nc1-c1cn(C)c2ccc(OC)cc12` was 7.699%; that for `Cc1ccccc1C(C)NC(=O)CN1CCN(Cc2ccc(Br)s2)CC1` (stereo not given) was -13.55%.
As for `CCn1cc(NC(=O)NCc2ccc3c(c2)OCO3)cn1`, for the setting “30 µM”, the “Percent Effect” value was 18.35%.
Consider `O=C(NC1CC(F)(F)C1)[C@]12COC[C@H]1CN(Cc1ccccc1)C2.O=C(O)C(F)(F)F`, for which the “Percent Effect” value (30.3 µM, […]) came out at 18.84%.
Still for that read-out and setting: the value for `O=C(NC1CC(F)(F)C1)[C@]12COC[C@H]1CN(Cc1ccsc1)C2` was 55.66%; that for `Cc1ncsc1CN1C[C@@H]2COC[C@]2(C(=O)NC2CC(F)(F)C2)C1.O=C(O)C(F)(F)F` was 30.87%.
The same measure, in the same setting: the same measure for `CNS(=O)(=O)c1cccc(C(C)NCc2ccc(C)c(C)c2)c1` (stereo not given): 17.01%; for `Cc1ccc2c(c1)C1(CCNCC1)CN2C(=O)C(C)C`: 17.68%.
The same measure, in the same setting: the same measure for `CCOC(=O)N1CC2(CCNCC2)c2cc(Cl)ccc21.Cl`: 67.51%.

The values above are taken from ChEMBL document CHEMBL3988442, “University of Dundee, Small-Polar-MMV Screening Library” (2021).
